Rows were chosen to be rich in hits. Some 18% of all compounds tested hit in one or more screens of this group.
TDP1 cell noCPT: qHTS for Inhibitors of human tyrosyl-DNA phosphodiesterase 1 (TDP1): qHTS in cells in absence of CPT. 420,000 compounds, 15% hits. AID 686978, 2013. Potency, µM (highest dose often 46.2 µM), for the others: at the top dose activity change, negative = growth inhibition, hits mostly inhibitors. DT40 Tdp1-/- hTDP1 cells, no CPT, ATP luminescence, 48 h; also: nearly all actives have a fitted effect of over 55% in size
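Seeded 400 DT40-hTDP1 cells/well (vehicle DMSO, no 20 nM CPT); pinned compounds; ≥48 hr at 37 °C; CellTiter-Glo luminescence as viability measure.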
PLK1 PBD block: PLK1 (human) polo-box domain binding inhibition. P53350. AID 720504. Potency, µM, without a hit: max response, negative = inhibition, hits mostly inhibitors. 360,000 compounds, 2.8% hits. Plk1 PBD binding of FITC phosphopeptide, fluorescence polarization; also: series mostly up to about 57 µM; nearly all actives have a fitted effect of over 65% in size
Target sequence (P53350 whole entry, looked up, the tested form may be a part): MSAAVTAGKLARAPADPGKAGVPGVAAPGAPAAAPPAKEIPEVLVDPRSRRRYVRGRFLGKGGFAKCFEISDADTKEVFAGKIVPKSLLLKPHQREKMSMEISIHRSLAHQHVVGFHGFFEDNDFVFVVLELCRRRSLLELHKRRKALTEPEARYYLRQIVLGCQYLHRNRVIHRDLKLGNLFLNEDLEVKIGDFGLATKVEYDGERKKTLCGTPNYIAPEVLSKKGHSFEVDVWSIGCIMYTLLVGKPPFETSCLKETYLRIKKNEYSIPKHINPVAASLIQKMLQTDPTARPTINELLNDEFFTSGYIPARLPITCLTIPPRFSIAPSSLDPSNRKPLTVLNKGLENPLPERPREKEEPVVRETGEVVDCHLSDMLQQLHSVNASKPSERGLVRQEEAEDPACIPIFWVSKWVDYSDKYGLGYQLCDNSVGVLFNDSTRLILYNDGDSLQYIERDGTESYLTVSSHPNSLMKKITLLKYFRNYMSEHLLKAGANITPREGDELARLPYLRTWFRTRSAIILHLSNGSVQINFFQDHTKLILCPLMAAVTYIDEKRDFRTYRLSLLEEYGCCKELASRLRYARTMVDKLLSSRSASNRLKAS
GCN5L2 inh: blocks human GCN5L2 histone acetyltransferase; Q92830; GCN5L2 HAT assay, ThioGlo1 CoA-SH fluorescence; Potency, µM (series often up to 58.9 µM), inactives show top-dose activity change, negative = inhibition, hits mostly inhibitors; 390,000 compounds, 0.21% hits; AID 504327
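ThioGlo1-coupled HAT assay: 20nM GCN5L2, 70uM acetyl-CoA, 75uM H3(1-25) peptide, pH 7.5. Fluorescence read at 340/540nm at start and after 20 min at room temperature.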
TDP1 inh: blocks human tyrosyl-DNA phosphodiesterase 1. Q9NUW8. recombinant TDP1, AlphaScreen DNA substrate cleavage. Potency, µM (series often up to 130 µM), for the others: at the highest dose activity change, negative = inhibition, most hits filed as inhibitors. 350,000 compounds, 0.28% hits. AID 485290; also: nearly all actives have a fitted effect of over 40% in size
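AlphaScreen read-out: signal falls as enzyme removes the 3' tyrosine-FITC from a 5'-biotinylated DNA oligo (15 nM, 5 min, RT). Enzyme was E. coli-made recombinant Tdp1 at 1 nM, exposed to compound for 15 min beforehand; beads 10 ug/ml, 10 min.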
DT40 TDP1 CPT: DT40-hTDP1 cell growth loss with CPT; Potency, µM (top dose mostly 46.2 µM), without a hit: top-dose activity change, negative = growth inhibition, most hits filed as inhibitors; 420,000 compounds, 12% hits; chicken DT40 Tdp1-/-;hTDP1 cells + 20 nM CPT, ATP luminescence, 48 h; also: nearly all actives have a fitted effect of over 55% in size
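Chicken DT40 Tdp1-/- cells stably complemented with human TDP1 were seeded at 400 cells/well in medium containing 20 nM camptothecin, exposed to pin-transferred compounds, and grown at 37 °C for at least 48 hr. Viability was read as ATP luminescence.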
VDR inhibitor: blocks the human vitamin D receptor. P11473. AID 504847. 400,000 compounds, 0.93% hits. Potency, µM, inactives show max response, negative = inhibition, most hits filed as inhibitors. VDR-SRC2-3 peptide fluorescence polarization, 2 h
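FP read-out; VDR + SRC2-3 coactivator peptide; 23 nl compound by pintool; 2 h RT incubation; reagents held at 4 deg C, protected from light.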
* hit, by the source's call; ? = inconclusive; . = no result shown; [ ] = another dose, or the depositor's remark. Calls follow the shape of the dose curve; as a rule, active = well fitted curve in the direction sought with a large enough effect; inconclusive = small, poorly fitted or top-dose-only effect, or another doubt; inactive = no such curve, though single readings can be large; an effect the other way counts as inactive or inconclusive. % is scaled to controls: 0 for no effect and ±100 for the full control effect; potency is read from the fitted curve at half-maximal effect.

SMILES | TDP1 cell noCPT | PLK1 PBD block | GCN5L2 inh | TDP1 inh | DT40 TDP1 CPT | VDR inhibitor
O=C(Cn1c(=O)n(Cc2ccco2)c(=O)c2c3c(sc21)CCCCC3)c1ccccc1 | 15µM* | -20% | -16% | -14% | 15µM* | -5%
O=C(Cc1cccc2ccccc12)N/N=C/c1ccc(O)c([N+](=O)[O-])c1 | -16% | -9% | ? | 3% | 20% | -11%
CCc1ccc(-c2[nH]nc3nc(-c4cc(OC)ccc4OC)cc(C(=O)O)c23)cc1 | 1% | . | -18% | 0% | -2% | 8%
CC(C)Cc1ccc(-c2cc3nc(NCCc4ccc(S(N)(=O)=O)cc4)ccn3n2)cc1 | 12µM* | 9% | . | . | 23µM* | .
COc1ccccc1-c1nc2ccccc2c(=O)n1O | -12% | 3% | -14% | . | 2% | -15%
Cc1ccc(CC2(C)C(=O)Nc3c(Cl)ccc(Cl)c32)cc1 (stereo not drawn) | 16µM* | 6% | . | . | ? | .
Cc1cc(C)c2nc(SCC(=O)NCCC3=CCCCC3)cc(C)c2c1 | 21µM* | ? | 1% | 0% | ? | -13%
COc1cccc(CNC(=O)c2oc3c(c2C)-c2nn(Cc4cccc(Cl)c4)cc2CC3)c1OC | 21µM* | . | -12% | 5% | 16µM* | 9%
COc1cc(/C=N/NC(=O)c2ccc(Cl)c(S(N)(=O)=O)c2)ccc1OCC(N)=O | -6% | -17% | -7% | -11% | 3% | -3%
O=C(c1ccncc1)N(c1ccc2oc3c(c2c1)CCCC3)S(=O)(=O)c1cccc([N+](=O)[O-])c1 | ? | -11% | -4% | 3% | -26% | -11%
Cc1nn(C)c(C(=O)Nc2ccc(Br)cc2F)c1Br | -23% | -6% | -3% | 3% | -1% | ?
CCOC(=O)C1=C(N)OC(CCl)=C(C#N)C1c1ccsc1 (stereo not drawn) | 2.6µM* | -12% | 4% | 5% | 2.1µM* | -5%
CSc1cccc(NC(=O)c2nnn(CC(=O)Nc3cc(C)cc(C)c3)c2N)c1 | 6.5µM* | 13µM* | -7% | 1% | ? | ?
O=C(CCN1CCN(Cc2ccccc2)CC1)NNC(=O)Nc1cccc([N+](=O)[O-])c1 | 8% | -14% | 1% | 0% | -2% | -8%
CN(c1cccc(NC(=O)CN(c2ccc(Cl)c(Cl)c2)S(=O)(=O)c2ccccc2)c1)S(C)(=O)=O | 21µM* | -3% | 3% | 4% | ? | 5%
O=C(CCN1C(=O)/C(=C\C=C\c2ccccc2)SC1=S)Nc1ccccc1C(=O)O | 0% | 30µM* | 1% | 4% | 8% | ?
CCCOc1ccc(NC(=O)CC2C(=O)N(c3cccc(OC)c3)C(=O)N2CCc2ccncc2)cc1 (stereo not drawn) | ? | . | 3% | 6% | ? | 8%
C=C[C@@H]1c2ccccc2N(S(=O)(=O)c2ccc(C)cc2)[C@H](c2ccccc2)C1(C#N)C#N | 21µM* | 1% | -20% | 1% | 7.9µM* | -3%
COc1ccc2[nH]cc(CCNC(=O)CCC3CCCCC3)c2c1 | ? | -6% | -8% | . | -21% | 3%
CSc1ccc(CN2CCC2(C)C(=O)NCc2ccc3c(c2)OCO3)cc1 (stereo not drawn) | ? | 5% | . | . | 15µM* | .
O=c1c2ccccc2nc(-c2ccccc2)n1Cc1ccccc1 | 26µM* | -9% | -12% | -5% | -20% | 2%
COc1ccc(C(=O)NCC(c2ccco2)S(=O)(=O)c2cccs2)cc1 (stereo not drawn) | ? | . | -6% | -3% | ? | 3%
COc1ccc2c(Sc3ccc(C)cc3)c(C(=O)NCC(C)c3ccccc3)[nH]c2c1 (stereo not drawn) | ? | . | -9% | 11% | -16% | 17%
O=C(O)c1ccc2c(c1)C(=O)N([C@@H](Cc1ccc(O)cc1)C(=O)O)C2=O | . | . | 6% | 22% | . | .
COc1ccc(CN2CCOc3ccc(C(O)c4cccnc4)cc3C2)c(OC)c1OC (stereo not drawn) | -29% | . | . | . | -9%[9.04 µM] | .

Bioassay records: PubChem BioAssay, National Center for Advancing Translational Sciences (NCATS)
